From PubChem BioAssay
Giardia FBPA inh-1 – qHTS Assay for Inhibitors of Fructose-1,6-bisphosphate Aldolase from Giardia Lamblia | 290,000 compounds, 0.71% hits | Potency, µM (top dose mostly 59.6 µM), for the others: at the top dose activity, negative = inhibition, usual class: inhibitors | purified Giardia FBPA | AID 2451, 2010 | A8B2U2; also: % is scaled to controls: 0 for no effect and ±100 for the full control effect; nearly all actives have a fitted effect of over 55% in size
Target sequence (A8B2U2 whole entry, looked up): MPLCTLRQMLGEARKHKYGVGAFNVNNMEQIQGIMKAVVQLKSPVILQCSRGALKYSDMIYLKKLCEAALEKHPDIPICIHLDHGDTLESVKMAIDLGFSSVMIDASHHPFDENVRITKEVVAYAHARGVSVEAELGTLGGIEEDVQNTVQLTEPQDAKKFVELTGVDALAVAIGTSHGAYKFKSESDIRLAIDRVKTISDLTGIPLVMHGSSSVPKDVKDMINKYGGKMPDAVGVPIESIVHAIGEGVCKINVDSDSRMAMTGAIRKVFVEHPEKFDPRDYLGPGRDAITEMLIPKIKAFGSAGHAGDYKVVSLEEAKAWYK
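40 nM FBPA preincubated 10 min at RT with compound (up to 57.5 uM final), then substrate plus GAPDH/TPI/NAD/arsenate coupling and diaphorase/resazurin added. Fluorescence read after 20 min at RT, 525/598 nm.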
NS1 inh – qHTS Assay for Inhibitors of Influenza NS1 Protein Function; 270,000 compounds, 0.4% hits; Potency, µM (top dose mostly 46.1 µM), for the others: top-dose activity, positive = more growth; calls by dose curve; also: actives are rising curves; nearly all actives have a fitted effect of over 50% in size
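Growth recovery, yeast-based: influenza A NS1 expressed in S. cerevisiae causes slow growth, and suppressors are detected by OD600. The parent strain without NS1 is used as positive control.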
AMA1-RON2 inh – qHTS for Inhibitors of AMA1-RON; Towards Development of Antimalarial Drug Lead: Primary Screen; Plasmodium falciparum AMA1 (3D7) - RON2 peptide interaction; AlphaScreen AMA1-biotinylated RON2 peptide binding; Potency, µM (series often up to 58.2 µM), for the others: top-dose activity change, negative = inhibition, most hits filed as inhibitors; 360,000 compounds, 0.2% hits;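 also: 0% = vehicle wells and -100% = peptide control; nearly all actives have a fitted effect of over 45% in size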
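AMA1 (3D7) with his tag at 25 nM final met compounds first, then biotinylated RON2 peptide at 25 nM; detection used donor plus acceptor beads, 10 µg/mL apiece, read by AlphaScreen after 30 min at room temperature.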
TbPYK inhibitor – qHTS of Trypanosoma Brucei Inhibitors | TbPYK enzyme, Kinase-Glo Plus ATP luminescence, 45 min | Potency, µM (doses to about 76.8 µM), without a hit: at the top dose activity, negative = inhibition, hits mostly inhibitors | 410,000 compounds, 0.12% hits; also: % is scaled to controls: 0 for no effect and ±100 for the full control effect; nearly all actives have a fitted effect of over 50% in size
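Activity of T. brucei pyruvate kinase was followed by Kinase-Glo Plus luminescence after the enzyme reacted 45 min at room temperature with 130 uM ADP (final) and substrate. Test compounds were added before ADP at multiple concentrations.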
LmPK inh – qHTS Assay for Inhibitors of Leishmania Mexicana Pyruvate Kinase (LmPK). Q27686. Potency, µM (series often up to 57.5 µM), inactives show at the top dose activity change, negative = inhibition, actives largely listed as inhibitors. purified LmPK, Kinase-Glo ATP luminescence, 1 h. 290,000 compounds, 0.37% hits; also: % is scaled to controls: 0 for no effect and ±100 for the full control effect
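ATP generated from ADP (0.1 mM) and PEP (0.5 mM) by 0.1 nM LmPK over 1 h at room temperature (pH 7.2 imidazole buffer) was detected by coupled luciferase luminescence. Values were normalized to uninhibited and no-enzyme wells.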
Giardia growth – qHTS Assay for Inhibitors of Fructose-1,6-bisphosphate Aldolase from Giardia Lamblia: Giardia lamblia growth inhibition | shares compounds with Giardia FBPA inh-1 | Giardia lamblia trophozoite growth inhibition | Potency, µM (titrated, usually from 57.5 µM), without a hit: at the top dose activity change, negative = inhibition, most hits filed as inhibitors | 1,500 compounds, 5% hits;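 also: trophozoites exposed to compound for 48 h at 37 °C; % is scaled to controls: 0 for no effect and ±100 for the full control effect; nearly all actives have a fitted effect of over 70% in size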
Mammal cell tox – qHTS Assay for Inhibitors of Fructose-1,6-bisphosphate Aldolase from Giardia Lamblia: Mammalian cellular toxicity; shares compounds with Giardia FBPA inh-1; mammalian cell viability counter-screen, qHTS; Potency, µM (doses to about 57.5 µM), without a hit: at the highest dose viability change, negative = toxicity, usual class: inhibitors; 1,500 compounds, 4% hits; AID 2786, 2010;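 also: Chinese hamster ovary cells used as mammalian cytotoxicity surrogate; viability measured as cellular ATP by luminescence; compound exposure lasted 48 h before reading; % is scaled to controls: 0 for no effect and ±100 for the full control effect; nearly all actives have a fitted effect of over 60% in size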
Giardia FBPA inh-2 – qHTS Assay for Inhibitors of Fructose-1,6-bisphosphate Aldolase from Giardia Lamblia: Primary screen confirmation | AID 2787, 2010 | Potency, µM (series often up to 57.5 µM), for the others: at the highest dose activity change, negative = inhibition, actives largely listed as inhibitors | 1,500 compounds, 5% hits | purified Giardia aldolase enzyme activity, qHTS | shares compounds with Giardia FBPA inh-1; also: % is scaled to controls: 0 for no effect and ±100 for the full control effect; nearly all actives have a fitted effect of over 45% in size
Rabbit aldolase – qHTS Assay for Inhibitors of Fructose-1,6-bisphosphate Aldolase from Giardia Lamblia: Rabbit FBPA Selectivity. shares compounds with Giardia FBPA inh-1. Rabbit muscle FBPA enzyme inhibition, selectivity counter-screen. Potency, µM (series often up to 57.5 µM), without a hit: at the top dose activity, negative = inhibition, usual class: inhibitors. 1,500 compounds, 4% hits. AID 2794, 2010; also: % is scaled to controls: 0 for no effect and ±100 for the full control effect; nearly all actives have a fitted effect of over 60% in size
GAPDH coupling – qHTS Assay for Inhibitors of Fructose-1,6-bisphosphate Aldolase from Giardia Lamblia: Coupling assay counterscreen confirmation; shares compounds with Giardia FBPA inh-1; GAPDH coupling enzyme counterscreen, biochemical, qHTS; Potency, µM (series often up to 57.5 µM), without a hit: top-dose activity change, negative = inhibition, actives largely listed as inhibitors; 1,500 compounds, 6% hits; AID 2795, 2010; also: % is scaled to controls: 0 for no effect and ±100 for the full control effect; nearly all actives have a fitted effect of over 55% in size
Starred values were filed as active, the others as inactive; ? = inconclusive; . = no result given; [ ] = remark or other dose. Rows were chosen to be rich in hits. Some 1.2% of all compounds tested hit in one or more screens of this group. Unless noted, calls follow the shape of the dose curve; as a rule, active = well fitted curve in the direction sought with a large enough effect; inconclusive = small, poorly fitted or top-dose-only effect, or another doubt; inactive = no such curve, though single readings can be large; an effect the other way counts as inactive or inconclusive. Potency is read from the fitted curve at half-maximal effect.

SMILES	Giardia FBPA inh-1	NS1 inh	AMA1-RON2 inh	TbPYK inhibitor	LmPK inh	Giardia growth	Mammal cell tox	Giardia FBPA inh-2	Rabbit aldolase	GAPDH coupling
O=C1NC(=O)N(c2ccccc2)C(=O)/C1=C\c1ccc([N+](=O)[O-])o1	19.9µM*	9.1%	.	.	-16.9%	-21.9%	6.6%	-25.9%	-24.6%	-18.8%
CC(C)(C)c1ccc(-c2nnc(SCc3ccc(Cl)cc3)n2-c2cccc(C(F)(F)F)c2)cc1	.	15.4%	.	.	.	.	.	.	.	.
O=C(Cn1c(SCC(=O)Nc2ccc(F)cc2)nc2ccccc21)NCc1ccccc1Cl	.	.	.	-1.3%	.	.	.	.	.	.
COc1cc(/C=C/C(=O)C2C(=O)C=C(C)OC2=O)cc(OC)c1O (stereo unspecified)	?	-3.0%	-6.7%[11.6 µM]	-28.7%	-13.3%	.	.	.	.	.
Cc1cccc(CNc2ncncc2-c2ccccc2CN(C)C)c1	7.3%	.	.	.	.	.	.	.	.	.
O=C(Nc1nc2ccccc2n1CCN1CCOCC1)c1cccc([N+](=O)[O-])c1	.	.	.	0.0%	.	.	.	.	.	.
CC(=O)NC(c1ccccc1)c1cc([N+](=O)[O-])c2cccnc2c1O (stereo unspecified)	19.9µM*	.	-27.2%	-17.9%	-1.4%	17.8µM*	?	3.16µM*	?	12.6µM*
C[C@H](N)C(=O)N1CCC(C(=O)N[C@@H](Cc2ccccc2)C(=O)Nc2ccc(F)cc2)CC1	15.8µM*	0.6%	13.0%	-9.8%	-5.9%	-26.3%	12.2%	-1.7%	-2.6%	3.1%
COc1ccccc1CNC1CCCc2ccccc21 (stereo unspecified)	15.8µM*	-3.4%	-11.9%	2.4%	-5.9%	?	-0.1%	3.3%	3.6%	10.0%
S=C(Nc1ccccc1)Nn1cnnc1	12.6µM*	-22.6%	-0.5%	-25.9%	-4.6%	?	-13.2%	4.0%	5.3%	8.0%
Nn1c(SCC(=O)Nc2ccc3c(c2)OCCO3)nncc1=O	25.1µM*	5.8%	49.3%	0.5%	-7.6%	20.9%	17.7%	-6.6%	1.7%	14.6%
Cc1ccc(-c2nc3scc(CCNS(=O)(=O)c4c(C)noc4C)n3n2)cc1	.	.	.	2.3%	.	.	.	.	.	.
O=Nc1c(O)[nH]c2ccccc12.[Cu].[O-]/N=C1/C(=[OH+])Nc2ccccc21	.	-5.9%	.	.	.	.	.	.	.	.
CSc1nnc([C@@H](N)Cc2ccccc2)o1	-23.6%	-7.7%	38.6%	0.8%	-4.9%	.	.	.	.	.
COc1ccccc1NS(=O)(=O)c1cc(NC(=O)c2sccc2C)ccc1N1CCCC1	14.1µM*	19.9%	-1.4%	?	-0.2%	-12.1%[10.4 µM]	-17.5%	?	?	?
Nc1nc(N)c2cc(S(=O)(=O)c3cccc(C(F)(F)F)c3)ccc2n1	.	.	3.9%	6.0%	.	.	.	.	.	.
Cc1ccc(NS(=O)(=O)c2cc(NC(=O)C(C)Oc3ccccc3)ccc2C)c(C)c1 (stereo unspecified)	1.8%	?	-4.4%	-16.2%	2.0%	.	.	.	.	.
NC(=O)C1(N2CCCCC2)CCN(C(=S)Nc2ccc(S(N)(=O)=O)cc2)CC1	7.92µM*	2.0%	2.3%	?	2.0%	86.8%	-3.3%	-23.0%	-15.2%	-19.9%
